# Potency and affinity values are given separately. Values without a mark were called inactive.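 Rule for the calls: active = dose curve whose fit quality R squared exceeds 0.5; inactive = the rest.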
# Target: Muscarinic acetylcholine receptor M4 (Rattus norvegicus) (UniProt P08485)
# Experiment: potentiation of ACh calcium response at rM4 – cell-based, CHO-K1 rat M4/Gqi5, Fluo-4 calcium, ACh EC20, selectivity assay for M1 muscarinic PAM project, dose response (AID 2438)
# Details: series mostly up to 30 µM; percent of max ACh response: at the top concentration
# Chain of Muscarinic acetylcholine receptor M4 (Rattus norvegicus) (P08485 whole entry, looked up): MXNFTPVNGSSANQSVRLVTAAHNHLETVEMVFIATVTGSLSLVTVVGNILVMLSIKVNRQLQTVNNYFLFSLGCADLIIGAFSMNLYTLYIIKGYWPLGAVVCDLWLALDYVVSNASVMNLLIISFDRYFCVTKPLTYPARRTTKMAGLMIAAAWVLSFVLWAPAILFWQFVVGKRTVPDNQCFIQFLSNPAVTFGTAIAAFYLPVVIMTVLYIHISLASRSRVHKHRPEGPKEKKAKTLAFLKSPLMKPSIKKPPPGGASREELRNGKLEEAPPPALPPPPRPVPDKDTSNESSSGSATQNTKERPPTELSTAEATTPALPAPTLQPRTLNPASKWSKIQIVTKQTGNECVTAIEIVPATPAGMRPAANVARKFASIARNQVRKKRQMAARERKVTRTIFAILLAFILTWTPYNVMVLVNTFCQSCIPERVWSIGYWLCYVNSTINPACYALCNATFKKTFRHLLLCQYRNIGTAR
row,Compound,percent of max ACh response
1,Cc1cc(NC(=O)CS(=O)(=O)c2cn(Cc3cc(Br)ccc3F)c3ccccc23)no1,16.2%
2,O=C1C(=O)N(Cc2ccc(Oc3ccccc3)cc2)c2ccc(OC(F)(F)F)cc21,14.5%
3,Cn1cc(-c2cc(F)c(CN3C(=O)C(=O)c4ccccc43)c(F)c2)cn1,15.7%
4,Cn1cc(-c2ccc(CN3C(=O)C(=O)c4ccccc43)c(F)c2)cn1,18%

# — PubChem BioAssay AID2438 (Vanderbilt High Throughput Screening Facility, 2010)
